Data on 39 molecules can be found in the supplement of paper PMC13380429.

Structures can show the parent of a compound that is named as a salt.

The subject of this assay is Vero E6 infected with SARS-CoV-2. As to the kind of experiment: inhibition of SARS-CoV-2 cytopathic effect; higher = more antiviral protection, active = above 15. As to conditions: 1 nM; 48 h.
In the case of `O=C(NO)c1ccc(O)c(O)c1` [didox], the “inhibition of SARS-CoV-2 cytopathic effect” value (“inhibition” for short) is 1.58% (inactive).
As to `Cc1ccc2c(c1)=C(c1ccccc1)C(C1=NN(C(=O)CCC(=O)O)C(c3ccc(Br)cc3)C1)C(=O)N=2` (centres undefined), the “inhibition” value was -0.42% (inactive).
As to `CC(C)[C@@H]1CC[C@@H](C)C[C@H]1O` [levomenthol], the “inhibition” value was 0.46% (inactive).
As for `COc1ccc(C(=O)c2ccccc2O)c(O)c1` [dioxybenzone], the “inhibition” value is 1.95% (inactive).
For the molecule `c1ccc2c(c1)OC[C@H](CNCCCOc1ccc3c(c1)OCO3)O2` [osemozotan], the “inhibition” value was 2.23% (inactive).
As for `CC(C)C[C@H](NC(=O)[C@@H](Cc1c[nH]c2ccccc12)NC(=O)[C@H](Cc1ccc(O)cc1)NC(=O)[C@H](CO)NC(=O)[C@H](Cc1c[nH]c2ccccc12)NC(=O)[C@H](Cc1c[nH]cn1)NC(=O)[C@@H]1CCC(=O)N1)C(=O)N[C@@H](CCCNC(=N)N)C(=O)N1CCC[C@H]1C(=O)NCC(N)=O` [triptorelin], the “inhibition” value was -0.4% (inactive).
As for `Cc1cc(N2CCCCC2)nc2ccccc12`, the “inhibition” value is -1.33% (inactive).
Regarding `Oc1cc(O)cc(O)c1` [phloroglucin], the “inhibition” value was 3.42% (inactive).
For the molecule `CC(=O)NS(=O)(=O)c1ccc(NC(=O)c2ccccc2C(=O)O)cc1` [phthalylsulfacetamide], the “inhibition” value is -0.71% (inactive).
With `C[C@]1(COc2ccc(N3CCC(Oc4ccc(OC(F)(F)F)cc4)CC3)cc2)Cn2cc([N+](=O)[O-])nc2O1` [delamanid] the figure was -0.82% (inactive); with `Cc1ccc(/C=N/NC(=O)c2ccccc2Oc2ccccc2)o1`, -1.75% (inactive); with `C=CC(=O)Nc1cccc(Nc2nc(Nc3ccc(N4CCN(C(C)=O)CC4)cc3OC)ncc2C(F)(F)F)c1` [rociletinib], -0.09% (inactive).
The figure for `COc1ccc(CCN(C)CCc2ccc(OC)c(OC)c2)cc1OC` is 0.34% (inactive); for `Nc1ncnc2c1ncn2[C@H]1CC[C@@H](CO)O1` [dideoxyadenosine] it is 2.15% (inactive); for `C[C@H](Oc1cc(-c2cnn(C3CCNCC3)c2)cnc1N)c1c(Cl)ccc(F)c1Cl` [crizotinib-(S)] it is 0.35% (inactive).
For the molecule `C[C@]12CCC(=O)C=C1CC[C@@H]1[C@@H]2C(=O)C[C@]2(C)C(=O)CC[C@@H]12` [adrenosterone], the “inhibition” value was 0.47% (inactive).
Turning to `CC(=O)OCC(=O)[C@@]1(O)[C@@H](C)C[C@H]2[C@@H]3CCC4=CC(=O)C=C[C@]4(C)[C@@]3(F)[C@@H](O)C[C@@]21C` [betamethasone-acetate], the “inhibition” value was -1.36% (inactive).
With `C/C=C/C[C@@H](C)C(=O)[C@H]1C(=O)N[C@@H](C(C)C)C(=O)N(C)CC(=O)N(C)[C@@H](CC(C)C)C(=O)N[C@@H](C(C)C)C(=O)N(C)[C@@H](CC(C)C)C(=O)N[C@@H](C)C(=O)N[C@H](C)C(=O)N(C)[C@@H](CC(C)C)C(=O)N(C)[C@@H](CC(C)C)C(=O)N(C)[C@@H](C(C)C)C(=O)N1C` [valspodar] the figure was -5.19% (inactive); with `Nc1ncnc2c1c(COc1cccc(Cl)c1)nn2C1CCOCC1`, -1.11% (inactive); with `N#Cc1ccc(-c2ccc(S(=O)(=O)Nc3cccc(N)n3)cc2)cc1`, 0.14% (inactive).
`CN(C)c1cc(CNCC(C)(C)C)c(O)c2c1C[C@H]1C[C@H]3[C@H](N(C)C)C(O)=C(C(N)=O)C(=O)[C@@]3(O)C(O)=C1C2=O` [omadacycline]: the “inhibition” value is -0.66% (inactive).
For the molecule `O=C(O)c1ccccc1O` [salicylic-acid], the “inhibition” value is 1.59% (inactive).
For `O=C(Oc1cc(S(=O)(=O)c2ccccc2)ccc1[N+](=O)[O-])c1ccc(Cl)cc1`, the “inhibition” value was 0.83% (inactive).
With `NCCc1c[nH]c2ccc(C(N)=O)cc12` [5-carboxamidotryptamine] the figure was 2.2% (inactive); with `CC1CCC(NC(=O)N(CCCl)N=O)CC1` (centres undefined) [semustine], 1.43% (inactive); with `CN(C)C(=O)COC(=O)Cc1ccc(OC(=O)c2ccc(NC(=N)N)cc2)cc1` [Camostat mesylate], 0.94% (inactive).
With `CCCCCCCCCCC(O)C1C=CC2C(=O)N(c3ccccc3)C(=O)C2N1Nc1ccc([N+](=O)[O-])cc1` (centres undefined) the figure was 0.91% (inactive).
For `COc1ccc(N(C)c2nc(C)nc3ccccc23)cc1` [verubulin], the “inhibition” value is 0.84% (inactive).
With `CC=CC1=C(C(=O)O)N2C(=O)[C@@H](NC(=O)[C@H](N)c3ccc(O)cc3)[C@H]2SC1` (mixture of isomers) [cefprozil] the figure was -0.42% (inactive); with `CCOc1ccc(Nc2nc(-c3c(C)nc4ccccn34)cs2)cc1`, -1.73% (inactive); with `O=C(O)CC/C=C\C[C@@H]1CO[C@H](c2ccccc2Cl)O[C@@H]1c1ccccc1O` (racemic), 0.52% (inactive).
The figure for `N#Cc1ccc2[nH]c(O)c(-c3ccc(CN4CCOCC4)cn3)c2c1` is -0.78% (inactive).
The figure for `Cc1ncc(NC(=O)c2ccc(CN3CCN(C)CC3)c(C(F)(F)F)c2)cc1Nc1nccc(-c2cccnc2)n1` [flumatinib] is 2.56% (inactive); for `CC(C)NCCN(C(C)C)S(=O)(=O)c1ccc(Cl)cc1Cl` it is 1.45% (inactive).
On to `O=C(NC1(c2ccccc2)CC1)c1c(CN2CCC(N3CCCCC3)CC2)c(-c2cccc(C(F)(F)F)c2)nc2cc(Br)ccc12`, for which the “inhibition” value is 1.74% (inactive).
Turning to `NC(=O)c1noc([C@H](CCCC2CCCCC2)CC(=O)NO)n1`, the “inhibition” value was 1.44% (inactive).
Take `COc1cc(OC)c(OC)cc1C=O` [asaraldehyde]: the “inhibition” value is -1.46% (inactive).
With `O=C1NC(=O)C(=Cc2ccc(-c3ccc(F)cc3)o2)S1` (stereo in doubt), the “inhibition” value is -2.32% (inactive).
With `COc1ccc(Nc2ccn(-c3ccccc3)n2)cc1` the figure was 2.12% (inactive).
